Measurements reported in PubChem BioAssay AID1362 (SRMLSC, 2008).
The whole screen tested about 190,000 compounds, of which about 4,000 (2.1%) were called active. Cut-off read from the data, not from the text of the source: active = inhibition above about 58%; inactive = the rest, inconclusive results apart; tested in S. cerevisiae. The list comes from a sample in which actives are over-represented; it also holds similar structures and randomly drawn compounds.

Experiment: growth inhibition of WT strain, primary screen, mitochondrial fusion inhibitor project, WT and mutant strains, chemical genetic (AID 1362)
Conditions: mitochondrial fusion phenotypic screen, at 10 µM
[1] = WT strain, growth inhibition, stronger effect = higher value

| Structure (SMILES) | inhibition [1] | inhibition (mutant strain inhibition) |
| --- | --- | --- |
| COc1ccccc1-n1c(=S)[nH]c2c(sc(=S)n2-c2ccc(C)cc2C)c1=O | -7.13% (inactive) | -4.6% |
| O=C(Nc1cccc(S(=O)(=O)N2CCCCC2)c1)c1ccc2c(c1)OCO2 | 9.86% (inactive) | 4.97% |
| CCCCc1cc2c(s1)CCCC/C2=N/O | 63.2% (active) | 6.26% |
| S=C(NCc1ccc(Cl)cc1)NC12CC3CC(CC(C3)C1)C2 | -4.06% (inactive) | 3.59% |
| COC(=O)C1=C(Nc2ccc(OC)cc2)C=C(C)C(C(=O)OC)C1c1ccc(C)cc1 (stereo not given) | 11.5% (inactive) | 5.72% |
| O=C(Nc1ccccc1N1CCCCC1)c1ccc2nccnc2c1 | 26.1% (inactive) | 32.9% |
| CN(c1ccccc1)S(=O)(=O)c1cc(C(=O)OCC(=O)N2CCN(C(=O)c3ccco3)CC2)ccc1Cl | -22.5% (inactive) | 9.01% |
| OC(COc1ccc(CN2CCSCC2)cc1)CN1CCCCC1 (stereo not given) | -6.41% (inactive) | 3.34% |
| CC1CCN(C(=S)c2cccc([N+](=O)[O-])c2)CC1 | 7.85% (inactive) | 23% |
| COc1ccccc1CNC(=O)C1Cc2ccccc2C(=O)O1 (stereo not given) | -29.6% (inactive) | -2% |
| c1ccc2c(NC3C4CC5CC(C4)CC3C5)nc(N3CCOCC3)nc2c1 (stereo not given) | 69.3% (active) | 45.5% |
| S=C(NCC1COc2ccccc2O1)Nc1ccc(Br)cc1 (stereo not given) | 5.47% (inactive) | 7.77% |
| NC(=O)c1ccccc1N(Cc1ccccc1)S(=O)(=O)c1ccccc1 | -1.27% (inactive) | 17.1% |
| O=C(CSc1ncn[nH]1)NCc1ccc2c(c1)OCO2 | -7.65% (inactive) | 6.4% |
| COc1ccc(C(=O)NCC(=O)N/N=C/c2ccc([N+](=O)[O-])s2)cc1OC | -4.24% (inactive) | -9.98% |
| Cc1ccc(Nc2ccccc2N)cc1 | 48.4% (inactive) | 33.4% |
| O=C(CO/N=C/c1ccc(OC(F)F)cc1)NCc1ccc(F)cc1 | 16.7% (inactive) | 27% |
| COc1cc(/C=N/O)cc(Br)c1OS(=O)(=O)c1ccc(C)cc1 | 71.3% (active) | 30.6% |
| CC(NC(=S)Nc1ccccc1)C1COc2ccccc2O1 (stereo not given) | 5.96% (inactive) | 2.67% |
| Cc1ccc2c(c1)C1CN(C)CCC1N2C(=O)c1ccccc1NS(=O)(=O)c1ccc(F)cc1C (stereo not given) | -2.24% (inactive) | -7.82% |
| CC(C)(C)c1ccc(OC2=CS(=O)(=O)c3ccccc32)cc1 | 59% (active) | 35.3% |
| Cc1cccc(N2CCN(C(=O)c3ccccc3NC(=O)C3CCCCC3C(=O)O)CC2)c1 (stereo not given) | -3.08% (inactive) | -3.64% |
| Cc1cccc(C)c1NC(=O)C1(N(C(=O)c2ccccn2)c2ccc(O)cc2)CCCCC1 | 0.64% (inactive) | -13.5% |
| CCOC(=O)C1=C(CC)Nc2ccccc2N=C1N | -42.2% (inactive) | -18.4% |
| Cc1c(CN2CCC(CO)(CCOc3ccccc3)CC2)[nH]c2ccc(Cl)cc12 | 94.7% (active) | 93.1% |
| Cc1cc(-c2csc(N)n2)c(C)n1Cc1ccccc1 | 12% (inactive) | 5.79% |
| CCCCCC(=O)Nc1ccc(-c2cn3cccnc3n2)cc1 | 10.4% (inactive) | 10.5% |
| CCOCCCNC(=S)N1CCC(NC(=O)C2CCCCC2)CC1 | 6.14% (inactive) | 2.16% |

| Structure (SMILES) | inhibition [1] | inhibition (mutant strain inhibition) |
| --- | --- | --- |
| COc1cccc(/C=C/C(=O)Nc2ccc3c(c2)OCCO3)c1 | 19.1% (inactive) | 5.63% |
| C=CCn1c(N)c(S(=O)(=O)c2cccs2)c2nc3ccccc3nc21 | -1.23% (inactive) | 0.9% |
| Cc1cccc(C)c1NC(=O)C1(C)c2cccc[n+]2CC(=O)N1Cc1cccs1 (stereo not given) | -7.87% (inactive) | 0.75% |
| CCOC(=O)c1cnc(-c2ccccc2)nc1Oc1ccc(C)cc1 | 21.7% (inactive) | -24.7% |
| Cc1ccc(Nc2cc(C)nc3c(C)ccc([N+](=O)[O-])c23)cc1 | 64.8% (active) | 56.9% |
| Clc1ccc(-c2csc(-c3ccncc3)n2)cc1 | 25.2% (inactive) | 28.4% |
| CCN(CCCNC(=O)CSc1cc(=O)n(C)c2cc(Cl)ccc12)Cc1ccccc1 | -10.6% (inactive) | -11.8% |
| CCn1c(N)c(Br)c(=O)[nH]c1=O | -1.38% (inactive) | 6.81% |
| COc1ccc(-n2cc(CN(C)Cc3n[nH]c(=O)[nH]3)c(-c3cccc(F)c3)n2)cc1 | 7.75% (inactive) | 8.93% |
| Cc1cccc(NC(=S)NCCc2ccc(F)cc2)c1C | 74.7% (active) | 64.6% |
| COc1ccc(/C=C/C(=O)N2CCCC2)cc1OC | -13.6% (inactive) | -0.71% |
| CN(C)CCCN1C(=O)CSC1c1ccc([N+](=O)[O-])cc1 (stereo not given) | -4.48% (inactive) | 1.39% |
| O=C(COC(=O)Cc1ccc(Br)cc1)Nc1c(F)c(F)c(F)c(F)c1F | 19.9% (inactive) | 7.41% |
| COn1c(-c2ccc(Cl)cc2Cl)nc2ncccc21 | 6.69% (inactive) | 2.12% |
| O=C(/C=C/c1ccccc1)c1ccccc1O | 12.3% (inactive) | 8.14% |
| CC(=O)Nc1nc2ccccc2n1Cc1ccc(C)cc1 | 15.3% (inactive) | 15.5% |
| COC(=O)NC1(C(F)(F)F)NC(=O)N(C2CCCCC2)C1=O (stereo not given) | 6.22% (inactive) | -5.73% |
| COc1cc(/C=N/O)cc(Br)c1OCc1cccc(Cl)c1 | 91.4% (active) | 76.3% |
| O=C(CN1CCN(S(=O)(=O)c2ccc(Cl)s2)CC1)NCc1ccc(Cl)cc1 | 61.7% (active) | -2.81% |
| O=C(Nc1cccc(S(=O)(=O)Nc2ccc(Cl)cc2)c1)c1ccc2c(c1)OCCO2 | 63.7% (active) | 29.9% |
| CCCc1noc2c1/C(=N\O)CCC2 | -2.57% (inactive) | -4.14% |
| Cc1ccc(-c2csc(N(Cc3ccco3)C(=O)c3cccs3)n2)cc1 | 67.6% (active) | 34.4% |
| CO/N=C/c1ccc(N2CCN(C(=O)c3cccc(Cl)c3)CC2)c([N+](=O)[O-])c1 | 36.5% (inactive) | 22.2% |
| CN(C)c1ccc(/C=N/Nc2cc(N3CCOCC3)nc(N3CCOCC3)n2)cc1 | 2.15% (inactive) | -1.62% |
| COc1ccccc1N1CCN(/N=C\C(Br)=C\c2ccccc2)CC1 | 15.4% (inactive) | 14.3% |
| O=S(=O)(Cc1ccccc1)c1nc2ccccc2n1Cc1ccccn1 | 23.5% (inactive) | 10.5% |
| CCSC1=NCCN1C(=O)c1ccc(S(=O)(=O)N(CC)CC)cc1 | 1.64% (inactive) | -5.04% |
